The supplement of paper PMC10849652
Of roughly 8,800 targets only a part is listed; those with a hit were picked by preference. About 0.5% of all pairs of compound and target were hits. Values without a mark were called inactive.

Experiments:
Experiment in all cases: log2 fold change, soluble protein after heating vs DMSO (PISA); higher = thermal stabilisation; K562 lysate, 10 uM; active = over 0.2 and 3.5 SD of the protein, either way, in both replicates (recomputed)
lapatinib = compound: CS(=O)(=O)CCNCc1ccc(-c2ccc3ncnc(Nc4ccc(OCc5cccc(F)c5)c(Cl)c4)c3c2)o1 [lapatinib]
Method in brief: (§1)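 Values give the log-two fold change in thermal stability against solvent controls, from duplicates. Crude K562 extract at 1 mg/mL protein, made by dounce homogenisation in PBS pH 7.4 with 1 mM MgCl2, was treated with 10 μM compound for 30 min. After 3 min heating across 48°C-58°C, aliquots were pooled, adjusted to 0.5% NP-40 at 4°C and centrifuged at 21,000xg for 90 min. The supernatant was measured by TMTpro 16plex LC-MS/MS with channel sums equalised.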

pictilisib = compound: CS(=O)(=O)N1CCN(Cc2cc3nc(-c4cccc5[nH]ncc45)nc(N4CCOCC4)c3s2)CC1 [pictilisib]
Method in brief: as §1

crizotinib = compound: C[C@@H](Oc1cc(-c2cnn(C3CCNCC3)c2)cnc1N)c1c(Cl)ccc(F)c1Cl [crizotinib]
Method in brief: as §1

[1] = compound: C[C@H](C1=CC=C(C=C1)C(=O)NC2=C3C=CNC3=NC=C2)N
Method in brief: as §1

duvelisib = compound: C[C@H](Nc1ncnc2nc[nH]c12)c1cc2cccc(Cl)c2c(=O)n1-c1ccccc1 [duvelisib]
Method in brief: as §1

gandotinib = compound: Cc1cc(Nc2cc(CN3CCOCC3)c3nc(C)c(Cc4ccc(Cl)cc4F)n3n2)n[nH]1 [gandotinib]
Method in brief: as §1

tozasertib = compound: Cc1cc(Nc2cc(N3CCN(C)CC3)nc(Sc3ccc(NC(=O)C4CC4)cc3)n2)n[nH]1 [tozasertib]
Method in brief: as §1

doramapimod = compound: Cc1ccc(-n2nc(C(C)(C)C)cc2NC(=O)Nc2ccc(OCCN3CCOCC3)c3ccccc23)cc1 [doramapimod]
Method in brief: as §1

bafetinib = compound: Cc1ccc(NC(=O)c2ccc(CN3CC[C@H](N(C)C)C3)c(C(F)(F)F)c2)cc1Nc1nccc(-c2cncnc2)n1 [bafetinib]
Method in brief: as §1

[2] = compound: Cc1cccc(CC(=O)N2CCc3c2ccc(-c2cn(C)c4ncnc(N)c24)c3F)n1
Method in brief: as §1

UniProt A8MTT3, sequence (A8MTT3 whole entry, looked up): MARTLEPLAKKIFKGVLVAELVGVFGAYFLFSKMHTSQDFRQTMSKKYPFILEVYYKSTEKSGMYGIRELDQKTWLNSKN
UniProt Q9BRD0, sequence (Q9BRD0 whole entry, looked up): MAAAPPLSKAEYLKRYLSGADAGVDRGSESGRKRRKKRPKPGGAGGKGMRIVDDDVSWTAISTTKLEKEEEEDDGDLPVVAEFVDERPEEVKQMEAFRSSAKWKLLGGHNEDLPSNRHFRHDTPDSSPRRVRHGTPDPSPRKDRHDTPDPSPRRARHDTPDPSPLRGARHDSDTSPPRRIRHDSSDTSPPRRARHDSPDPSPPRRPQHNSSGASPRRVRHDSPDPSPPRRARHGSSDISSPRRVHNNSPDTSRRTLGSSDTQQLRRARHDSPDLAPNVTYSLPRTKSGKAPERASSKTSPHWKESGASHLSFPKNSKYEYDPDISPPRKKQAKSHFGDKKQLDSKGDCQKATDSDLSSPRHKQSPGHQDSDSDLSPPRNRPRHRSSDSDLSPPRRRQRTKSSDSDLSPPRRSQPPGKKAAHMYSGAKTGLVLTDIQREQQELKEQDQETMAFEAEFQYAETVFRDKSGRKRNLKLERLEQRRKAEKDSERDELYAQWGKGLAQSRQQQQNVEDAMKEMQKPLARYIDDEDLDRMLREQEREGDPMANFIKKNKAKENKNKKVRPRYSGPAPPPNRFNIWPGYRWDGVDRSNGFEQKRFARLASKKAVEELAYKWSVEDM
UniProt Q6P4H8, sequence (Q6P4H8 whole entry, looked up): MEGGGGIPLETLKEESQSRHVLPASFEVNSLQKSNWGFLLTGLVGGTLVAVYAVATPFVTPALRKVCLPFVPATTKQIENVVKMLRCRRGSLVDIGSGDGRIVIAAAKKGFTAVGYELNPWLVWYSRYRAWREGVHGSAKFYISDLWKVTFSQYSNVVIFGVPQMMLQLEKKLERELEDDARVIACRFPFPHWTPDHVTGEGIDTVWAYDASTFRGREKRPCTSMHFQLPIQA
UniProt O75419, sequence (O75419 whole entry, looked up): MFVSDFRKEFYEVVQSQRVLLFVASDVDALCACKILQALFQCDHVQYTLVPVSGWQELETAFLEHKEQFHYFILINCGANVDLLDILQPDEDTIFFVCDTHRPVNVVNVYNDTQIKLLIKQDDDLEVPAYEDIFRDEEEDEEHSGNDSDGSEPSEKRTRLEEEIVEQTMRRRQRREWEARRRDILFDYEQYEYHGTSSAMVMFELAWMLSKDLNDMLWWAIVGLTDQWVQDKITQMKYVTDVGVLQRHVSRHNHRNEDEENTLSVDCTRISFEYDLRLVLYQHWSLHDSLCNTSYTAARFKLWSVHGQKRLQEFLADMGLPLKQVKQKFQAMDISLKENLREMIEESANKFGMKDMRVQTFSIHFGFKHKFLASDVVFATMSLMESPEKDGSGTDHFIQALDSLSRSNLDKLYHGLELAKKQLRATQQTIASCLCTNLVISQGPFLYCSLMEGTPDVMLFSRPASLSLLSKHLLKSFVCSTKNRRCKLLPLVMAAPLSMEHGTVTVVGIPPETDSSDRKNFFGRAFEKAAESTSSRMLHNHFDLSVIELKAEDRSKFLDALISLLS
UniProt Q9NQS1, sequence (Q9NQS1 whole entry, looked up): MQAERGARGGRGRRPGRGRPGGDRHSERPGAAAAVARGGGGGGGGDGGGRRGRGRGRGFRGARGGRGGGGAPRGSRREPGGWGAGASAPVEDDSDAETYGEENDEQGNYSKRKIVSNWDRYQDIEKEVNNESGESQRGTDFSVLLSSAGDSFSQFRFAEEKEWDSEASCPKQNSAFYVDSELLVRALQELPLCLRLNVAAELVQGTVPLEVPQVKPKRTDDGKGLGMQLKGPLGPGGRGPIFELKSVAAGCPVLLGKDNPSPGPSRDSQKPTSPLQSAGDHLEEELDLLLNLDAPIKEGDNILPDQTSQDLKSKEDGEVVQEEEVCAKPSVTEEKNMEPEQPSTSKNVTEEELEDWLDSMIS
UniProt P30304, sequence (P30304 whole entry, looked up): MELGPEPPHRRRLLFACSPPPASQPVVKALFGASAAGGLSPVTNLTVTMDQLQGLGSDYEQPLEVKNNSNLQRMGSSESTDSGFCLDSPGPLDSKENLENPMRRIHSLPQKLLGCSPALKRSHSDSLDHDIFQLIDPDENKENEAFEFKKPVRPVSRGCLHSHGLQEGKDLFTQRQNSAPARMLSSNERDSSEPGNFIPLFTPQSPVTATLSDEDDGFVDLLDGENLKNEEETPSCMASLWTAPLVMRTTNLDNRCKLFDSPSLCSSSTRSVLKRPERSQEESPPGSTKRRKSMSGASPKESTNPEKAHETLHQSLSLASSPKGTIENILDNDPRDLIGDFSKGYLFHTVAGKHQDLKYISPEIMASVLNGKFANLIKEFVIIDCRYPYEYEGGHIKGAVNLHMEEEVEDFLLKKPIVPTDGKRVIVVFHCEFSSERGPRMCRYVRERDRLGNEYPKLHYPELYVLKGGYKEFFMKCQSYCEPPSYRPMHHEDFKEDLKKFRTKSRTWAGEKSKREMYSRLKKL
UniProt Q96SZ6, sequence (Q96SZ6 whole entry, looked up): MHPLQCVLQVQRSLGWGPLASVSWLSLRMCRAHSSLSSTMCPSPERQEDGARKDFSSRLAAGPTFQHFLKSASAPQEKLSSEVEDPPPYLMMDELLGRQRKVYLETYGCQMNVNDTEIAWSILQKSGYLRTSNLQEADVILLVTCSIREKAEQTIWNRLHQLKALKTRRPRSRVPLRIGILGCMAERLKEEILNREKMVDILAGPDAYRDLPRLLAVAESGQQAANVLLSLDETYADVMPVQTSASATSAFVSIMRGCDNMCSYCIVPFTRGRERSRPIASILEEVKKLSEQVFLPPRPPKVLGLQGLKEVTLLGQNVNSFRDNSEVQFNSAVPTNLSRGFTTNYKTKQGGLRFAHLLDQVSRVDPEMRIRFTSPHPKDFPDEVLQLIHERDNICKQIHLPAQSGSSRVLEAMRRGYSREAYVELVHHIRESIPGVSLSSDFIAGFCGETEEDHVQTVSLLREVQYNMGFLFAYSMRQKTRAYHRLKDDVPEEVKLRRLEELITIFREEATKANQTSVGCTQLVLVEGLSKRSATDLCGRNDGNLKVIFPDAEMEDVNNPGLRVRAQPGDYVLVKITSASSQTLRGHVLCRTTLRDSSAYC
UniProt P13994, sequence (P13994 whole entry, looked up): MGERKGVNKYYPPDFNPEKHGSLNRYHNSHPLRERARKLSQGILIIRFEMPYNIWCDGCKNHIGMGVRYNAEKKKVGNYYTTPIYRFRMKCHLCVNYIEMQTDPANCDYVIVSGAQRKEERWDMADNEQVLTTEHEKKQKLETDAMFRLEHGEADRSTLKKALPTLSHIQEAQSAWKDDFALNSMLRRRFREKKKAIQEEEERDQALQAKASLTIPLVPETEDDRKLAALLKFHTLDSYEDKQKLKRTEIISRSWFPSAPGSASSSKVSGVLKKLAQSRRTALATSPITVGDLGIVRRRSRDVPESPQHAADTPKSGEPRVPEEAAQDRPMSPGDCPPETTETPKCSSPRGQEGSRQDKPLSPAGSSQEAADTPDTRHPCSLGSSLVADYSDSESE
UniProt Q8NDD1, sequence (Q8NDD1 whole entry, looked up): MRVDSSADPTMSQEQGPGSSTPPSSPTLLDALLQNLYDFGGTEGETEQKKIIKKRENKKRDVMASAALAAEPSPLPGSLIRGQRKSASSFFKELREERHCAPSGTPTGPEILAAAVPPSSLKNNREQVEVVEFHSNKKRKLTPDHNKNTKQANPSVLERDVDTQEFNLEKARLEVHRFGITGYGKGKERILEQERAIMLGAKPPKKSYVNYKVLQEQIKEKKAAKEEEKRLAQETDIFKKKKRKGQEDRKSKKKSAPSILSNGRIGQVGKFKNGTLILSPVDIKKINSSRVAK
UniProt Q9BXL7, sequence (Q9BXL7 whole entry, looked up): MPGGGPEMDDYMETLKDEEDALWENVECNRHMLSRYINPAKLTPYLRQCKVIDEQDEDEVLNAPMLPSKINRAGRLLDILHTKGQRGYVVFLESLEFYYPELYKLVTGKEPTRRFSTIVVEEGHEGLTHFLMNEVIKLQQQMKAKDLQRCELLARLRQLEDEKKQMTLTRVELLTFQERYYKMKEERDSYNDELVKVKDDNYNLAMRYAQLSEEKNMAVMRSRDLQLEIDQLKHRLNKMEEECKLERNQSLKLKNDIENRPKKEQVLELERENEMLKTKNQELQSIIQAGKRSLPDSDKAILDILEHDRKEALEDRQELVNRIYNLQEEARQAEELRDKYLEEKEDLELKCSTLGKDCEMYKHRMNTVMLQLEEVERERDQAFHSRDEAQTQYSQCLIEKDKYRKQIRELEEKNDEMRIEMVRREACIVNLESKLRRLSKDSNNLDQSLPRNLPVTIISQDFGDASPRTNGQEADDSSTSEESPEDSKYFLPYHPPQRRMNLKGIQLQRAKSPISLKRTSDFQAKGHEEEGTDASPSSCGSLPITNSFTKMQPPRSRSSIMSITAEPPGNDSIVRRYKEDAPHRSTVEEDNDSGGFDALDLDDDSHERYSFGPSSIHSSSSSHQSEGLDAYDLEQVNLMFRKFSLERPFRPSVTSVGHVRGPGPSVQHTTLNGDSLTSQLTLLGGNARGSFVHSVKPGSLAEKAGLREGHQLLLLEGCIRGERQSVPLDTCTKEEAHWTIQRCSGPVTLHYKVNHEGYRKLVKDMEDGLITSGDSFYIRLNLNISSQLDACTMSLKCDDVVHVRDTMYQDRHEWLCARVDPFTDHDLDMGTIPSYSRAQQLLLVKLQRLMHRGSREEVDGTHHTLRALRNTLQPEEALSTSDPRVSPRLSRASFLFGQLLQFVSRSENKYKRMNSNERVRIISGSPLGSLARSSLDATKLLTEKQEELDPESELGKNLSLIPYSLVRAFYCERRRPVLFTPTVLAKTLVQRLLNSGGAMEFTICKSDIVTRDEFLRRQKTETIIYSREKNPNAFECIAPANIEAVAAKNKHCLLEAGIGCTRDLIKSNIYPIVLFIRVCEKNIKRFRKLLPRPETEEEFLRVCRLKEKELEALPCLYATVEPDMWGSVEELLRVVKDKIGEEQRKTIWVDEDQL
UniProt P0DMB2, sequence (P0DMB2 whole entry, looked up): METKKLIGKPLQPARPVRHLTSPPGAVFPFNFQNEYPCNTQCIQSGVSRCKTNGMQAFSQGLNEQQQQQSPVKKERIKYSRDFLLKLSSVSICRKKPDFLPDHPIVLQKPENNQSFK

Target | log2 fold change (lapatinib) | log2 fold change (pictilisib) | log2 fold change (crizotinib) | log2 fold change [1] | log2 fold change (duvelisib) | log2 fold change (gandotinib) | log2 fold change (tozasertib) | log2 fold change (doramapimod) | log2 fold change (bafetinib) | log2 fold change [2]
CARD11 (UniProt Q9BXL7) | 0.001 | -0.287 (active) | -0.018 | -0.025 | 0.029 | -0.035 | -0.021 | 0.028 | -0.059 | 0.038
C16orf70 (UniProt Q9BSU1) | -0.002 | -0.076 | 0.058 | – | -0.013 | – | 0.018 | 0.116 | -0.045 | –
CDK5RAP2 (UniProt Q96SN8) | -0.182 | -0.04 | -0.035 | -0.032 | 0.023 | -0.092 | 0.024 | 0.003 | 0 | 0.084
CDC25C (UniProt P30307) | -0.118 | -0.025 | – | -0.049 | -0.021 | -0.109 | 0.03 | -0.003 | 0.038 | 0.013
CDC45 isoform 3 (UniProt O75419) | -0.036 | -0.014 | -0.009 | 0.023 | -0.007 | -0.079 | 0 | -0.002 | -0.077 | -0.018
CDK5RAP1 (UniProt Q96SZ6) | – | 0.184 | -0.027 | 0.051 | -0.044 | 0.071 | 0.015 | 0 | 0.018 | -0.009
BRAF (UniProt P15056) | – | -0.025 | -0.099 | -0.086 | 0.015 | 0.014 | -0.013 | – | 0.64 (active) | 0.065
C3AR1 (UniProt Q16581) | – | -0.023 | 0.02 | -0.025 | – | 0.043 | – | -0.01 | 0.111 | 0.099
CAD (UniProt H7BZB3) | – | – | – | 0.069 | – | 0.036 | -0.062 | – | – | 0.057
ATPSCKMT (UniProt Q6P4H8) | – | -0.113 | -0.039 | – | -0.036 | – | -0.219 | 0.022 | -0.034 | –
CAPNS1 (UniProt K7ES78) | 0.162 | – | 0.158 | – | 0.17 | – | – | -0.08 | – | –
CDK17 isoform 2 (UniProt Q00537) | – | -0.008 | 0.026 | 0.096 | -0.04 | 0.042 | -0.113 | 0.15 | -0.033 | -0.359
CEP57L1 (UniProt Q8IYX8) | – | 0.076 | 0.056 | -0.039 | -0.004 | -0.022 | -0.07 | 0.05 | -0.184 | 0.073
C8orf88 (UniProt P0DMB2) | – | 0.028 | 0.038 | 0.054 | 0.058 | -0.017 | – | -0.004 | -0.016 | -0.095
CCDC130 (UniProt P13994) | – | -0.003 | -0.689 | – | – | – | 0.055 | 0.617 | -0.119 | –
CENPV (UniProt Q7Z7K6) | – | 0.02 | -0.119 | 0.089 | – | -0.193 | 0.094 | -0.149 | -0.163 | -0.36
CDC14A isoform 2 (UniProt Q9UNH5) | 0.062 | – | 0.031 | – | – | – | – | 0.108 | – | –
CDCA8 (UniProt Q53HL2) | – | 0.072 | – | 0.319 | 0.031 | -0.031 | -0.047 | – | -0.217 | -0.128
CEP152 (UniProt O94986) | – | -0.013 | -0.22 | -0.089 | -0.017 | 0.006 | -0.114 | -0.057 | -0.071 | 0.058
BRAF, A0A2R8Y8E0 | – | – | – | – | – | – | 0.035 | – | – | –
CDKL5 (UniProt O76039) | -0.207 | – | -0.167 | -0.128 | 0.073 | 0.537 | 0.024 | -0.057 | – | -0.073

Target | log2 fold change (lapatinib) | log2 fold change (pictilisib) | log2 fold change (crizotinib) | log2 fold change [1] | log2 fold change (duvelisib) | log2 fold change (gandotinib) | log2 fold change (tozasertib) | log2 fold change (doramapimod) | log2 fold change (bafetinib) | log2 fold change [2]
CDK16 isoform 2 (UniProt Q00536) | 0.046 | – | 0.063 | -0.016 | 0.043 | 0.533 (active) | – | 0.012 | -0.007 | -0.05
ATXN2 (UniProt F8WB06) | – | – | – | – | 0.187 | – | – | – | – | –
CCP110 (UniProt O43303) | – | -0.085 | -0.006 | – | 0.084 | – | -0.009 | 0.009 | -0.053 | –
BBS7 (UniProt Q8IWZ6) | – | – | -0.036 | 0.003 | 0.039 | 0.072 | 0.021 | 0.151 | – | -0.119
CD80 (UniProt P33681) | 0.122 | – | -0.007 | 0.395 (active) | 0.104 | -0.086 | 0.088 | -0.008 | – | 0.016
C15orf39 (UniProt Q6ZRI6) | – | -0.04 | 0.043 | 0.025 | -0.049 | -0.076 | 0.097 | 0 | 0.19 | -0.055
CEBPZOS (UniProt A8MTT3) | -0.001 | – | -0.025 | -0.352 | 0.035 | -0.044 | 0.039 | 0.177 | – | 0.203 (active)
ATG4D (UniProt Q86TL0) | – | -0.054 | -0.031 | – | 0.109 | – | 0.099 | -0.072 | -0.056 | –
CACUL1 (UniProt Q86Y37) | -0.26 | – | 0.037 | 0.061 | 0.044 | -0.151 | 0.094 | 0.029 | – | 0.08
CASC1 (UniProt Q6TDU7) | – | -0.06 | – | -0.175 | – | 0.058 | – | – | 0.953 | 0.095
CDC25A (UniProt P30304) | -0.016 | – | – | – | -0.014 | – | – | 0.114 | – | –
CHD9 (UniProt Q3L8U1) | – | – | 0.055 | 1.37 (active) | 0.106 | -0.111 | – | -0.057 | – | -0.27
AVEN (UniProt Q9NQS1) | – | 0.022 | -0.08 | -0.462 | 0.014 | 0.262 | 0.084 | 0.068 | -0.097 | 0.338
CHD4, A0A2R8Y521 | 0.025 | – | – | – | 0.006 | – | 0.081 | – | – | –
CEP128 (UniProt Q6ZU80) | – | -0.123 | – | -1.2 (active) | -0.022 | 0.331 | 0.027 | – | -0.043 | 0.297
CCND3 (UniProt P30281) | – | -0.01 | -0.083 | -0.175 | 0.015 | -0.022 | 0.073 | 0.101 | 0.003 | 0.096
BAHCC1 (UniProt Q9P281) | -0.117 | – | -0.191 | -0.956 (active) | 0.002 | 0.006 | 0.052 | 0.137 | – | 0.234
BUD13 (UniProt Q9BRD0) | – | 0.104 | -0.044 | -0.053 | 0.08 | 0.045 | 0.008 | 0.014 | -0.134 | 0.114
BCORL1 isoform 3 (UniProt Q5H9F3) | – | – | -0.162 | -0.577 (active) | 0.1 | 0.238 | 0.049 | 0.117 | – | 0.475
C1orf131 isoform 5 (UniProt Q8NDD1) | 0.065 | – | -0.006 | -0.16 | 0.028 | 0.076 | 0.03 | -0.008 | – | 0.177
